PubChem BioAssay AID1159580 (chemical genetic matrix, 2015)
Among all 5,500 compounds or so, about 2,000 (36%) were called active. Roughly 18% stayed inconclusive and do not appear here. Rule as the data show it: active = normalized growth mostly below about 0.91 (no sharp cut-off); inconclusive = no clear call, values can overlap the other calls; inactive = mostly above about 0.92. The list shows a part of the results.

Assay: chemical genetic growth profiling, strain panel (AID 1159580);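 also: tested at 20 µM; growth read once vehicle control cultures reached saturation at 30 °C; 1 = growth at the plate median or of vehicle wells; lower values mean less growth of the strain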
Conditions: S. cerevisiae deletion strains, growth OD

Measured: normalized growth

O=C1c2ccc(O)c(O)c2C(=O)c2c(O)ccc(O)c21
inactive: locus YBR021W, strain FUR4, stronger effect = lower value 1.01 | locus YBR229C, strain ROT2, stronger effect = lower value 1.01 | locus YCL029C, strain bik1, stronger effect = lower value 1 | locus YDL035C, strain GPR1, stronger effect = lower value 1.03 | locus YDL074C, strain BRE1, stronger effect = lower value 1 | locus YDL101C, strain DUN1, stronger effect = lower value 1.01 | locus YDL185W, strain tfp1, stronger effect = lower value 1.01 | locus YDL192W, strain arf1, stronger effect = lower value 0.99 | locus YDR101C, strain arx1, stronger effect = lower value 1.01 | locus YDR162C, strain NBP2, stronger effect = lower value 1.03 | locus YDR195W, strain ref2 0.873 | locus YDR318W, strain mcm21, stronger effect = lower value 0.992 | locus YDR388W, stronger effect = lower value 0.997 | locus YDR502C, strain sam2, stronger effect = lower value 0.991 | locus YEL061C, strain CIN8, stronger effect = lower value 1 | locus YER110C, stronger effect = lower value 0.991 | locus YER155C, strain BEM2, stronger effect = lower value 1 | locus YER167W, strain BCK2, stronger effect = lower value 1.02 | locus YGL078C, strain dbp3, stronger effect = lower value 0.982 | locus YGL086W, strain mad1, stronger effect = lower value 0.989 | locus YGL248W, strain PDE1, stronger effect = lower value 1 | locus YGR078C, strain PAC10, stronger effect = lower value 1.01 | locus YGR135W, strain pre9, stronger effect = lower value 0.991 | locus YGR252W, strain gcn5, stronger effect = lower value 0.977 | locus YHR013C, strain ard1, stronger effect = lower value 0.953 | locus YHR030C, strain SLT2, stronger effect = lower value 1.01 | locus YHR079C, strain IRE1 (second series), stronger effect = lower value 0.991 | locus YHR094C, strain hxt1, stronger effect = lower value 0.995 | locus YHR129C, strain ARP1, stronger effect = lower value 1.01 | locus YHR200W, strain rpn10, stronger effect = lower value 0.998 | locus YIL066C, strain RNR3, stronger effect = lower value 1.03 | locus YIL073C, strain SPO22, stronger effect = lower value 1.01 | locus YIL125W, strain kgd1, stronger effect = lower value 0.992 | locus YIR030C, strain dcg1, stronger effect = lower value 0.988 | locus YJL095W, strain BCK1, stronger effect = lower value 0.998 | locus YJL134W, strain LCB3, stronger effect = lower value 1.01 | locus YJL168C, strain set2, stronger effect = lower value 0.988 | locus YJL187C, strain SWE1 (second series), stronger effect = lower value 1.01 | locus YJR043C, strain POL32, stronger effect = lower value 1.03 | locus YKL009W, strain mrt4, stronger effect = lower value 0.978 | locus YKL068W, stronger effect = lower value 0.992 | locus YKL085W, strain MDH1 (second series), stronger effect = lower value 0.99 | locus YKL085W, strain MDH1, stronger effect = lower value 0.99 | locus YKL190W, strain CNB1, stronger effect = lower value 1.01 | locus YKR001C, strain vps1, stronger effect = lower value 0.985 | locus YLR039C, strain RIC1, stronger effect = lower value 1.03 | locus YLR058C, strain SHM2, stronger effect = lower value 1.01 | locus YLR102C, strain apc9, stronger effect = lower value 0.991 | locus YLR262C, strain YPT6, stronger effect = lower value 1.09 | locus YLR268W, strain sec22, stronger effect = lower value 1.01 | locus YLR330W, strain CHS5, stronger effect = lower value 1.01 | locus YLR342W, strain FKS1 (second series), stronger effect = lower value 1.02 | locus YLR371W, strain rom2, stronger effect = lower value 0.986 | locus YLR418C, strain cdc73, stronger effect = lower value 0.978 | locus YML016C, strain PPZ1, stronger effect = lower value 1.01 | locus YML032C, strain rad52, stronger effect = lower value 1.01 | locus YML124C, strain tub3, stronger effect = lower value 0.988 | locus YMR078C, strain ctf18, stronger effect = lower value 0.996 | locus YMR223W, strain ubp8, stronger effect = lower value 0.998 | locus YMR307W, strain GAS1, stronger effect = lower value 1.07 | locus YNL067W, strain RPL9B, stronger effect = lower value 0.997 | locus YNL128W, strain TEP1, stronger effect = lower value 1.01 | locus YNL153C, strain GIM3, stronger effect = lower value 0.998 | locus YNL233W, strain BNI4, stronger effect = lower value 1.01 | locus YNL250W, strain rad50, stronger effect = lower value 0.998 | locus YNL271C, strain bni1, stronger effect = lower value 0.994 | locus YNL298W, strain CLA4, stronger effect = lower value 0.994 | locus YNL307C, strain MCK1, stronger effect = lower value 0.994 | locus YNR052C, strain pop2, stronger effect = lower value 0.993 | locus YOL012C, strain htz1 0.902 | locus YOL147C, strain pex11, stronger effect = lower value 0.998 | locus YOR061W, strain CKA2, stronger effect = lower value 1.02 | locus YOR069W, strain VPS5, stronger effect = lower value 1.01 | locus YOR136W, strain idh2, stronger effect = lower value 1.02 | locus YOR144C, strain elg1, stronger effect = lower value 0.991 | locus YOR184W, strain ser1, stronger effect = lower value 0.995 | locus YOR316C, strain cot1, stronger effect = lower value 0.996 | locus YPL241C, strain CIN2, stronger effect = lower value 1.01 | locus YPR119W, strain clb2, stronger effect = lower value 0.989 | locus YPR141C, strain kar3, stronger effect = lower value 0.991 | locus YPR163C, strain tif3, stronger effect = lower value 1.01 | locus YPR167C, strain met16, stronger effect = lower value 0.989 | strain wtn01, stronger effect = lower value 1.01
active: locus YAL021C, strain ccr4, stronger effect = lower value 0.241 | locus YAL026C, strain drs2, stronger effect = lower value 0.376 | locus YAL030W, strain snc1, stronger effect = lower value 0.69 | locus YBL061C, strain skt5, stronger effect = lower value 0.548 | locus YBR009C, strain hhf1, stronger effect = lower value 0.667 | locus YBR023C, strain chs3, stronger effect = lower value 0.479 | locus YBR171W, strain sec66, stronger effect = lower value 0.753 | locus YBR231C, strain swc5, stronger effect = lower value 0.479 | locus YBR279W, strain paf1, stronger effect = lower value 0.838 | locus YCL011C, strain gbp2, stronger effect = lower value 0.67 | locus YCL016C, strain dcc1, stronger effect = lower value 0.695 | locus YCL069W, strain vba3, stronger effect = lower value 0.751 | locus YCR088W, strain abp1, stronger effect = lower value 0.781 | locus YDL005C, strain med2, stronger effect = lower value 0.879 | locus YDL040C, strain nat1, stronger effect = lower value 0.795 | locus YDR001C, strain nth1, stronger effect = lower value 0.787 | locus YDR069C, strain doa4, stronger effect = lower value 0.399 | locus YDR137W, strain rgp1, stronger effect = lower value 0.255 | locus YDR159W, strain sac3, stronger effect = lower value 0.789 | locus YDR297W, strain sur2, stronger effect = lower value 0.697 | locus YDR334W, strain swr1, stronger effect = lower value 0.424 | locus YDR335W, strain msn5, stronger effect = lower value 0.737 | locus YDR392W, strain spt3, stronger effect = lower value 0.567 | locus YEL003W, strain gim4, stronger effect = lower value 0.675 | locus YEL037C, strain rad23, stronger effect = lower value 0.734 | locus YEL061C, strain CIN8 (second series), stronger effect = lower value 0.814 | locus YER015W, strain faa2, stronger effect = lower value 0.493 | locus YER016W, strain bim1, stronger effect = lower value 0.705 | locus YER111C, strain swi4, stronger effect = lower value 0.708 | locus YER155C, strain BEM2 (second series), stronger effect = lower value 0.696 | locus YFR010W, strain ubp6, stronger effect = lower value 0.539 | locus YGL167C, strain pmr1, stronger effect = lower value 0.814 | locus YGL173C, strain kem1, stronger effect = lower value 0.286 | locus YGL227W, strain vid30, stronger effect = lower value 0.83 | locus YGL240W, strain doc1, stronger effect = lower value 0.667 | locus YGL253W, strain hxk2, stronger effect = lower value 0.638 | locus YHR027C, strain rpn1, stronger effect = lower value 0.401 | locus YHR142W, strain chs7, stronger effect = lower value 0.451 | locus YJL092W, strain hpr5, stronger effect = lower value 0.774 | locus YJL095W, strain BCK1 (second series), stronger effect = lower value 0.236 | locus YJL115W, strain asf1, stronger effect = lower value 0.816 | locus YJL129C, strain trk1, stronger effect = lower value 0.52 | locus YJL154C, strain vps35, stronger effect = lower value 0.782 | locus YJL164C, strain tpk1, stronger effect = lower value 0.545 | locus YJL166W, strain qcr8, stronger effect = lower value 0.596 | locus YKL160W, strain elf1, stronger effect = lower value 0.869 | locus YKR026C, strain gcn3, stronger effect = lower value 0.81 | locus YKR091W, strain srl3, stronger effect = lower value 0.757 | locus YLL001W, strain dnm1, stronger effect = lower value 0.722 | locus YLL026W, stronger effect = lower value 0.758 | locus YLL041C, strain sdh2, stronger effect = lower value 0.765 | locus YLR027C, strain aat2, stronger effect = lower value 0.751 | locus YLR221C, strain rsa3, stronger effect = lower value 0.668 | locus YLR258W, strain gsy2, stronger effect = lower value 0.685 | locus YLR262C, strain YPT6 (second series), stronger effect = lower value 0.185 | locus YLR320W, strain mms22, stronger effect = lower value 0.515 | locus YLR342W, strain FKS1, stronger effect = lower value 0.532 | locus YLR357W, strain rsc2, stronger effect = lower value 0.563 | locus YLR370C, strain arc18, stronger effect = lower value 0.577 | locus YLR384C, strain iki3, stronger effect = lower value 0.731 | locus YML120C, strain ndi1, stronger effect = lower value 0.768 | locus YMR058W, strain fet3, stronger effect = lower value 0.459 | locus YMR125W, strain sto1, stronger effect = lower value 0.803 | locus YMR129W, stronger effect = lower value 0.756 | locus YMR205C, strain PFK2, stronger effect = lower value 0.522 | locus YMR231W, strain pep5, stronger effect = lower value 0.641 | locus YNL071W, strain lat1, stronger effect = lower value 0.748 | locus YNL209W, strain ssb2, stronger effect = lower value 0.29 | locus YNL248C, strain rpa49, stronger effect = lower value 0.66 | locus YNL322C, strain KRE1 (second series), stronger effect = lower value 0.812 | locus YNR049C, strain mso1, stronger effect = lower value 0.785 | locus YOR001W, strain rrp6, stronger effect = lower value 0.683 | locus YOR070C, strain gyp1, stronger effect = lower value 0.71 | locus YOR080W, strain dia2, stronger effect = lower value 0.759 | locus YOR083W, strain WHI5, stronger effect = lower value 0.57 | locus YOR106W, strain vam3, stronger effect = lower value 0.307 | locus YOR265W, strain rbl2, stronger effect = lower value 0.683 | locus YOR270C, strain vph1, stronger effect = lower value 0.387 | locus YOR290C, strain snf2, stronger effect = lower value 0.578 | locus YPL051W, strain arl3, stronger effect = lower value 0.416 | locus YPL078C, strain atp4, stronger effect = lower value 0.76 | locus YPL106C, strain sse1, stronger effect = lower value 0.536 | locus YPL240C, strain hsp82, stronger effect = lower value 0.74
